Sampled rows, rich in hits. Any-hit rate of the full collection: about 9.4%.
SARS PLP yeast = inhibitors of SARS-CoV papain-like protease in yeast; S. cerevisiae expressing SARS-CoV PLpro, growth rescue; Potency, µM (titrated, usually from 32.9 µM), for inactives: top-dose activity, positive = growth rescue, most hits filed as activators; actives 0.19% (n = 330,000); calls by dose curve; further: 0% is about no effect; nearly all actives have a fitted effect of over 55% in size
Pf growth 48h = P. falciparum growth inhibition at 48 hours (one generation); P. falciparum luciferase growth in erythrocytes, 48 h; Potency, µM (doses to about 28.7 µM), inactives show top-dose activity change, negative = inhibition, usual class: inhibitors; actives 5.9% (n = 310,000); further: on the % scale 0 is the no-effect control and ±100 the full control effect
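First compound was added to culture medium, then infected red cells at 0.1% parasitemia and 2% hematocrit (final). After incubation at 37 C under 5% CO2, luciferase detection reagent was dispensed and light output recorded.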
AMA1 RON2 block = inhibitors of Plasmodium falciparum AMA1-RON2 interaction. AlphaScreen AMA1-biotinylated RON2 peptide binding. Potency, µM (doses to about 58.2 µM), without a hit: top-dose activity change, negative = inhibition, actives largely listed as inhibitors. actives 0.2% (n = 360,000). AID 720542;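 further: 0% = vehicle wells and -100% = peptide control; nearly all actives have a fitted effect of over 45% in size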
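AMA1 (3D7) with his tag at 25 nM final met compounds first, then biotinylated RON2 peptide at 25 nM; detection used donor plus acceptor beads, 10 µg/mL apiece, read by AlphaScreen after 30 min at room temperature.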
Pf growth 96h = P. falciparum growth inhibition at 96 hour, primary screen for plastid delayed-death inhibitors. Potency, µM (highest dose often 28.7 µM), for inactives: at the highest dose activity change, negative = inhibition, most hits filed as inhibitors. P. falciparum luciferase reporter growth, 96 h. actives 6.9% (n = 320,000); further: on the % scale 0 is the no-effect control and ±100 the full control effect
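Two-generation exposure (96 h) targets delayed-death phenotype. Reporter parasites carrying integrated firefly luciferase, in red cells at 2% hematocrit and 0.05% parasitemia final, kept at 37 C, 5% CO2; luminescence loss indicates inhibition.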
Starred values were filed as active, the others as inactive; ? = inconclusive; . = no result shown. Unless noted, the call rests on the fitted dose curve; in most records, active means well fitted curve in the direction sought with a large enough effect; inconclusive means small, poorly fitted or top-dose-only effect, or another doubt; inactive means no such curve, though single readings can be large; an effect the other way counts as inactive or inconclusive. Potency means the concentration at half of the fitted maximal effect.

SMILES	SARS PLP yeast	Pf growth 48h	AMA1 RON2 block	Pf growth 96h
CN(Cc1cnccn1)Cc1c(C(=O)N2CCc3ccccc3C2)nc2ccc(Cl)cn12	0%	12µM*	25%	?
Cc1cccc(S(=O)(=O)N(C)C[C@H]2OCc3cn(nn3)CCCC(=O)N([C@@H](C)CO)C[C@@H]2C)c1	.	.	0%	.
O=c1[nH]cc(CCc2ccccc2)c(=O)[nH]1	.	.	-7%	.
CC(C)C[C@H](NC(=O)OC(C)(C)C)c1nnc(SCc2ccccc2)o1	-18%	8.3µM*	1%	.
O=C(COc1ccc(/C=N/NC(=O)c2ccccc2O)cc1)Nc1ccc([N+](=O)[O-])cc1	-6%	-7%	8%	12µM*
C/C(=N\Nc1nc2ccccc2nc1C)c1ccccc1O	-2%	?	71%	1.2µM*
O=C1Cc2c(-c3ccccc3)cc(-c3cccc(Cl)c3)nc2-c2ccccc2N1	.	.	-23%	.
Cc1ccc(O)c(-c2cc(-c3cccc(F)c3)n[nH]2)c1	-30%	8.3µM*	28%	.
OC(CN1CCCCC1)Cn1c2ccc(Cl)cc2c2cc(Cl)ccc21 (centres undefined)	0%	1.9µM*	-22%	?
O=C(Nc1ccc(Cl)c(S(=O)(=O)N2CCOCC2)c1)c1cc(-c2ccccn2)nc2ccccc12	1%	12µM*	-4%	?
N=c1n(CCN2CCCCC2)c2ccccc2n1CC(O)c1ccc(Cl)c(Cl)c1 (centres undefined)	-3%	.	-6%	0.29µM*
O=C(CN1C(=O)CSC1=O)NCc1ccccc1	4%	41%	-2%	0%
COC(=O)c1ccc(N/C=C/C(=O)c2ccccc2)cc1	-6%	161%	-7%	13µM*
CCC1Nc2ncnc(N3CCN(c4ccccc4)CC3)c2N(Cc2ccccc2)C1=O (centres undefined)	-7%	.	4%	.
CC(=O)Nc1ccc(S(=O)(=O)N2CCN(c3nc(NC4CCCC4)c4ccccc4n3)CC2)cc1	-3%	2.1µM*	-5%	?
CCc1c(C)nc(Nc2nc(C)c3ccc(OC)cc3n2)[nH]c1=O	0%	.	9%	7.4µM*
Cc1ccc(S(=O)(=O)N2CCC(=O)N(C(COCc3ccc(Cl)c(Cl)c3)Cc3ccccc3)CC2)cc1 (centres undefined)	-4%	9.3µM*	-5%	?
CCOC(=O)N1CCC(N2C(=O)c3ccc(C(=O)NCCC(C)C)cc3C2=O)CC1	3%	38%	1%	2%
Cc1cc(NC(=O)c2cc(C3CC3)on2)n(-c2ccccc2)n1	-7%	13%	8%	2.6µM*
COc1ccc(C2C3=C(CC(C)(C)CC3=O)Oc3ncn(CCO)c(=N)c32)cc1OC (centres undefined)	6%	.	-13%	230%
Cc1cccc(N(Cc2ccccc2)C(=O)CSC(C)C(=O)Nc2cc(C)on2)c1 (centres undefined)	0%	?	-3%	10µM*
COC1C=COC2(C)Oc3c(C)c(O)c4c(O)c(c(CN5CCN(C)CC5)c(O)c4c3C2=O)NC(=O)C(C)=CC=CC(C)C(O)C(C)C(O)C(C)C(OC(C)=O)C1C (centres undefined)	.	.	-6%	.
CCCCCn1c(CN2CCN(C(=O)c3ccco3)CC2)nc2c1c(=O)n(C)c(=O)n2C	1%	9.3µM*	4%	?
COc1ccnc(Oc2ccccc2)c1C(=O)N/C=N/OCc1ccccc1	1%	8%	6%	-2%
CCC(=O)c1ccc(OCC(=O)Nc2ccc(N3CCOCC3)cc2N2CCOCC2)cc1	-1%	?	-10%	2.9µM*
SMILES	SARS PLP yeast	Pf growth 48h	AMA1 RON2 block	Pf growth 96h
CCOC(=O)N1CCN(C(=O)c2cn(CC)c3ccc(S(=O)(=O)N4CCOCC4)cc3c2=O)CC1	29%	13%	3%	4.7µM*
O=[N+]([O-])c1ccc2ncnc(Nc3ccc4c(c3)OCCO4)c2c1	2%	9.3µM*	-8%	?
O=C(c1ccc2c(=O)n3c(nc2c1)CCCCC3)N1CCCCC1	-2%	21%	-7%	-23%
O=C(CSc1nc(O)cc(=O)n1-c1ccccc1)Nc1ccc2c3c(cccc13)CC2	?	?	-14%	8.3µM*
Cn1nc2c(c1C(=O)O)CCCC2	11%	13%	-8%	28%
CCCc1[nH]n(-c2ccc([N+](=O)[O-])cc2)c(=O)c1C=NCCCn1ccnc1	-1%	13µM*	-16%	14%
O=c1c2ccccc2nc(C[n+]2ccccc2)n1-c1cccc(C(F)(F)F)c1	1%	-18%	-14%	12µM*
COc1ccc2ccccc2c1/C=N/NC(=O)c1cccc(C)c1	.	.	14%	.
Cc1cccc(Oc2ccccc2N)c1	-13%	12%	0%	.
Cc1ccc(-n2nnnc2SCC(=O)Nc2ccc3c(c2)OCCO3)cc1C	-5%	24%	29%	?
O=C(CN1CCCCCC1)Nc1ccc([N+](=O)[O-])cc1Br	3%	-12%	8%	-5%
COc1cccc2[nH]c(C(=O)NCC3CCCO3)cc12 (centres undefined)	-1%	16%	0%	33%
c1ccc(N2CCN(c3nc(-c4ccccn4)nc4ccccc34)CC2)cc1	-17%	1.9µM*	-11%	2.9µM*
O=C(O)c1ccc(NC(=O)N2C[C@H]3C[C@@H](C2)c2cccc(=O)n2C3)cc1	-2%	3%	7%	?
Cc1csc2nc(O)c(C(=O)NCc3ccc4c(c3)OCO4)c(=O)n12	-1%	?	22%	-21%
CN(C)c1ccc(C(=O)Nc2ccc(O)c3c(=O)cc(-c4ccccc4Cl)oc23)cc1	2%	?	0%	?
COc1ccccc1CCC(=O)N1CCN(S(=O)(=O)c2cc(C(F)(F)F)ccc2Cl)CC1	0%	?	-7%	3.7µM*
Cc1ccc(S(=O)(=O)N2CCC(=O)N(C(COC(=O)Nc3ccccc3)Cc3ccccc3)CC2)cc1 (centres undefined)	5%	?	-1%	15µM*
COc1cccc(CN(C)C(=O)c2cc(-c3ccc(F)cc3)nc3ccccc23)c1	-1%	?	10%	13µM*
CC(=O)Nc1sc2c(c1C(c1ccccc1)N1CCOCC1)CCCC2 (centres undefined)	-1%	?	14%	.
O=S(=O)(c1ccc(-n2cnnn2)cc1)N(C1CCCCC1)C1CCCCC1	5%	.	24%	-6%
CC(C)CCNC(=O)CNC(=O)c1cccs1	8%	.	-21%	56%
O=C(Nc1cc([N+](=O)[O-])ccc1Cl)c1cccnc1	?	33%	-1%	?
O=C1NC[C@H](c2ccccc2)N(CCC23CC4CC(CC(C4)C2)C3)C1=O	0%	?	7%	?
CN(C)c1ccc(/C=C/C=C2/SC(=S)N(c3ccccc3)C2=O)cc1	1%	119%	2.5µM*	9%
OCC1(CCOc2ccccc2)CCN(Cc2ccc3c(c2)OCCO3)CC1	1%	-10%	-7%	12µM*
O=C(CC(=O)NCc1cccnc1)NCc1cccnc1	2%	8%	1%	10µM*

Bioassay records (PubChem BioAssay)
